Several values for one entry are separate records, joined by “and”; a condition that tells them apart may be missing. Identical values can stand only once. In all, about 320,000 compounds went through this assay and about 2,200 (0.69%) were called active.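 How the source made its calls: active means inhibition above the mean of all tested compounds plus 3 SD, cutoff set per campaign (cut at about 30% in these data); inactive means the rest.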 The list comes from a sample in which actives are over-represented; it also holds similar structures and randomly drawn compounds. A structure can be active in one record and inactive in another.
Biological target: Bcl-2-like protein 1 (Homo sapiens) (UniProt Q07817)
Sequence (Q07817 whole entry, looked up): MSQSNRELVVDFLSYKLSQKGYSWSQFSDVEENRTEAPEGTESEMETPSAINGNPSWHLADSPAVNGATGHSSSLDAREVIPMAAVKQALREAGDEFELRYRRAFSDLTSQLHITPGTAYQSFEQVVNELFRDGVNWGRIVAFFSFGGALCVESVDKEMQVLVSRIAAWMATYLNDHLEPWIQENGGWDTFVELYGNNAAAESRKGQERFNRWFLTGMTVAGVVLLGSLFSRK
Assay: Bcl-xL/Bim BH3 interaction blockers – biochemical, fluorescence polarization, HTS, primary screen (AID 2129);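 further: 0% = DMSO wells and 100% = unlabeled Bim-BH3 peptide competitor; inhibitors lower millipolarization by displacing the labeled peptide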
Details: GST-Bcl-xL / FITC-Bim BH3 peptide fluorescence polarization; at 10.9 µM; stronger effect = higher value

SMILES	inhibition
CC(C)(C)c1ccc(C(CC(=O)O)NS(=O)(=O)Cc2ccccc2)cc1 (centres undefined)	-2.32% (inactive)
CCc1ccc(NC(=O)Nc2ccncc2)cc1	-0.23% (inactive)
COC(=O)[C@H]1[C@H]2C[C@H]3c4[nH]c5ccccc5c4CCN3C[C@@H]2CC[C@@H]1O	6.53% (inactive) and 60% (active)
Cc1ccnc(NC(=O)C2CCN(S(=O)(=O)c3c(C)c(C)cc(C)c3C)CC2)c1	-0.18% (inactive)
O=C(C1CC(=O)N(C2CCCCC2)C1)N1CCN(c2ccccc2)CC1 (centres undefined)	3.83% (inactive)
CC(OC(=O)c1ccc2noc(-c3ccccc3)c2c1)C(N)=O (centres undefined)	2.5% (inactive)
O=C1CCC(=O)N(O)CCCCCNC(=O)CCC(=O)N(O)CCCCCNC(=O)CCC(=O)N(O)CCCCCN1	6.42% (inactive)
Cc1nn(C(C)(C)C)c(OC(=O)CC(C)C)c1S(=O)(=O)c1ccccc1	2.54% (inactive)
CCOc1ccc(/C=N/OCC(=O)NCc2cccs2)cc1	2.85% (inactive)
C=CCN1C=C2C(=O)C(C)(OC(=O)CCc3ccccc3)C(=O)C=C2C=C1c1ccc(C#N)cc1 (centres undefined)	26.4% (inactive)
CCCCCCCNc1nc(Cl)nc(NCCO)n1	5.24% (inactive)
CN(C(=O)COC(=O)CCCc1c[nH]c2ccccc12)c1c(N)n(Cc2ccccc2)c(=O)[nH]c1=O	-5.75% (inactive)
Cc1cc(S(=O)(=O)c2cc3ccc(O)c(C)c3oc2=O)ccc1F	40.6% (active)
Cc1cc(C(=O)NC2CCN(Cc3ccccc3)CC2)n[nH]1	1.91% (inactive)
Cc1coc(C)c1C(=O)CC1(O)C(=O)N(C)c2ccc(Cl)cc21 (centres undefined)	3.68% (inactive)
CC(=O)Nc1ccc(NC(=O)CSC2=NS(=O)(=O)c3ccccc3N2)cc1	1.27% (inactive)
COc1ccc2[nH]c(C)c(CCN(Cc3cccs3)C(=S)Nc3ccccc3OC)c2c1	59.5% (active)
O=C(CN1CCSCC1)N/N=C/c1ccc(F)cc1F	2.55% (inactive)
CCOC(=O)CNc1nc2ccccc2n2c(C)nnc12	4.27% (inactive)
CC(=O)CC[C@@H](C)O[C@@H]1OC(C)[C@H](O)CC1O (some centres undefined)	1.11% (inactive)
Cn1c(CC(=O)NNC(=O)c2ccccc2F)nc2ccccc21	4.35% (inactive)
Cc1ccc(S(=O)(=O)NNC(=O)/C=C/c2cccc(F)c2)cc1	6.57% (inactive)
Cc1ccc(O)c(-c2cc(C(=O)Nc3c(C)n(C)n(-c4ccccc4)c3=O)[nH]n2)c1	2.52% (inactive)

SMILES	inhibition
O=C(NCCCc1ccccc1)C(=O)c1c[nH]c2ccccc12	4.6% (inactive)
Cc1cc(C)cc(NC(=O)NCc2ccccn2)c1	0.71% (inactive)
COc1ccc(N2CC(C(=O)NCCN3C(=O)S/C(=C\c4cccnc4)C3=O)CC2=O)c(OC)c1 (centres undefined)	149% (active)
Nc1cccc2c1C(=O)N(Cc1nnc(-c3ccccc3Br)o1)C2=O	48% (active)
Cc1coc2c(O)cc3c(c12)OC1(N2CCCCC2)C(=O)NCCCC31 (centres undefined)	39% (active)
CC(C)N(C(=O)COC(=O)c1ccccc1C(=O)N1CCN(c2ccc(F)cc2)CC1)C(C)C	10.7% (inactive)
CCc1c(C)nc2c(OC)cccc2c1Cl	7.8% (inactive)
Cc1ccc(OCCCC(=O)Nc2ccc3c(c2)OCCO3)cc1	-5.28% (inactive)
COc1ccc(C#Cc2c(-c3ccc(OC)cc3)oc3ccc(-c4ccc5c(c4)OCO5)cc23)cc1	-0.02% (inactive)
CC(C)c1ccc(C2C(C(=O)c3ccco3)=C(O)C(=O)N2CC2CCCO2)cc1 (centres undefined)	1.85% (inactive)
O=C(CSC(=S)N1CCCCC1)c1c(F)cccc1F	3.52% (inactive)
CC1CCN(Cc2nc3c(c(=O)n(C)c(=O)n3C)n2CCc2ccccc2)CC1	-4.09% (inactive)
CCOC(=O)c1c(-c2ccccc2)oc2cc(Br)c(O)c(C=O)c12	11.5% (inactive)
Cc1oc2c(c1C(=O)N1CCOCC1)C(=O)c1ccccc1C2=O	-1.81% (inactive)
COc1ccc(C2C3=C(CCCC3=O)N(CC(=O)O)C3=C2C(=O)CCC3)cc1	7.5% (inactive)
Cc1c(Cl)cnc(NC(=O)COC(=O)c2ccc(S(=O)(=O)NCc3ccco3)cc2)c1Cl	35.9% (active)
CCN(CC)c1ccc2oc(=O)c(C)nc2c1	31.2% (active)
NS(=O)(=O)c1ccc(N=Nc2c(O)[nH]c3ccc(Br)cc23)cc1	37.1% (active)
C=CCOc1cccc(C2C(C(=O)c3ccc(C)o3)=C(O)C(=O)N2CCCn2ccnc2)c1 (centres undefined)	0.01% (inactive)
CCSc1nc2sc3c(c2c(=O)[nH]1)CC(C)(C)OC3	4.34% (inactive)
O=C1c2ccccc2-c2ncnc3c(N4CCOCC4)cc(N4CCOCC4)c1c23	48.5% (active)
CC(=O)N1CCc2c(sc(NC(=O)CCS(=O)(=O)c3ccc(C)cc3)c2C(N)=O)C1	6.13% (inactive)
O=C(C1CCC1)N1CCc2cc(S(=O)(=O)NCc3cccnc3)ccc21	1.18% (inactive)

SMILES	inhibition
COCCn1c(N)c(NCc2ccccc2)c(=O)[nH]c1=O	64.6% (active)
COc1ccccc1/C=C/C=N/n1c(-c2ccc(Cl)cc2Cl)n[nH]c1=S	-7.95% (inactive)
Cc1ccc(CNC(=O)C(=O)c2cn(CC(=O)N3CCCC3)c3ccccc23)cc1	5.15% (inactive)
CNC(=O)c1cccc2nc3ccccc3nc12	8.33% (inactive)
CC(C)(C)c1cc2cccnc2n1Cc1cccc(F)c1	7.39% (inactive)
COc1ccc(C(=O)COC(=O)CNC(=O)c2cccs2)cc1Br	5.14% (inactive)
COc1ccc(CCNC(=O)COC(=O)c2cc(=O)c3ccccc3o2)cc1	-7.08% (inactive)
CCOC(=O)C1=C(O)/C(=C/c2ccc(OCC(=O)Nc3ccc(C)cc3)cc2)N=C1C	-2.9% (inactive)
O=C(O)c1ccccc1CSc1nc2ccccc2s1	15.6% (inactive)
CCCCC1=CC2=CC(=O)C(C)(OC(=O)CC)C(=O)C2=CN1CCCOC(C)C (centres undefined)	25.5% (inactive)
CCN(CC(=O)Nc1cccc(S(=O)(=O)N2CCCCC2)c1)Cc1ccccc1	1.24% (inactive)
CCNC(=O)Nc1ccc(S(=O)(=O)Nc2cnc(C)nc2C)cc1	0.51% (inactive)
O=C(COC(=O)c1ccccc1C(=O)N1CCN(c2ccccc2)CC1)NCc1ccccc1	56.5% (active)
O=C(COC(=O)Cn1cnc2ccccc21)Nc1cccc2c1C(=O)c1ccccc1C2=O	137% (active)
CCCCCCNS(=O)(=O)c1ccccc1Br	-2.11% (inactive)
COc1ccc(CCNC(=O)CCCCCNC(=O)N2CCn3c2nc2ccccc23)cc1OC	1.04% (inactive)
Cc1ccc2nc(SCC(=O)N3CC(C)OC(C)C3)nc(=O)n2c1 (centres undefined)	5.27% (inactive)
Cc1c(C)c(C)c2[nH]c(=S)[nH]c2c1C	-44% (inactive)
CN(C)/C=C1/Nc2ccccc2C1=O	18.7% (inactive)
O=C(NCc1ccccn1)c1ccc2nc(-c3ccco3)c(-c3ccco3)nc2c1	61.7% (active)
COc1ccc(C2=CC(c3cccc(OC)c3)n3nnnc3N2)cc1 (centres undefined)	29.1% (inactive)
O=c1[nH]c(N2CCOCC2)nc2ccccc12	3.04% (inactive)
COC1=C(N2CCOCC2)C(=O)c2ccccc2C1=O	1.64% (inactive)

SMILES	inhibition
C[n+]1ccc(C(=O)NCc2ccccc2)cc1	-12.9% (inactive)
CCOC(=O)N1CCN(CC(=O)n2c(C)c(C)c3ccccc32)CC1	9.52% (inactive)
Cc1nnsc1S(=O)(=O)Cc1ccccc1Cl	1.84% (inactive)
COc1ccc(C(=O)N2CCCC(C(=O)c3ccccc3OC)C2)cc1OC (centres undefined)	2.42% (inactive)
Cc1nnc(NC(=O)/C=C/c2ccco2)s1	39.6% (active)
COc1ccc(CNC(=O)c2c[nH]c3c(OC)cc(OC)cc3c2=O)cc1	1.75% (inactive)
NNC(=O)c1oc2nc(-c3ccccc3)cc(-c3ccco3)c2c1N	-35.7% (inactive)
CCC(CC)c1nnc(NC(=O)/C=C/c2ccco2)s1	4.39% (inactive)
COC(=O)/C=C(\Oc1ccccc1)C1(O)CCCCC1	1.07% (inactive)
CN(CCO)S(=O)(=O)c1ccc2c(c1)C(=O)c1cc(S(=O)(=O)N(C)CCO)ccc1-2	1.55% (inactive)
COC(=O)C1=C(O)/C(=C/c2ccc(OCC(=O)Nc3ccccc3)cc2)N=C1C	0.76% (inactive)
COc1ccc(CN2CCn3ncc(C(=O)Nc4ccc(Cl)cc4Cl)c3C2=O)cc1	2.02% (inactive)
Nc1nc(NCC(=O)O)nc(N2CCCCCC2)c1[N+](=O)[O-]	-0.96% (inactive)
Cc1cccn2c(=O)c3cc(C#N)c(=O)n(CCCN4CCOCC4)c3nc12	28.5% (inactive)
COC(=O)CCCC1=CC2=CC(=O)C(C)(OC(=O)c3cccs3)C(=O)C2=CN1CC(C)C (centres undefined)	8.79% (inactive)
O=C(Nc1ccccc1C(=O)NCCCn1ccnc1)c1ccc(Cl)cc1Cl	9.41% (inactive)
COc1ccc(-c2nc(CS(=O)CC(=O)NCc3ccccc3)c(C)o2)cc1OC (centres undefined)	4.97% (inactive)
CSc1nc2ccccc2cc1/C=C(\C#N)c1ccc(Cl)cc1Cl	1.93% (inactive)
C=CCOc1cccc(C2C(C(=O)c3ccc(C)o3)=C(O)C(=O)N2c2nnc(C)s2)c1 (centres undefined)	88.7% (active)
CC1CC(C)CN(S(=O)(=O)c2cccc(C(=O)N3C(=O)c4cccc(N)c4C3=O)c2)C1 (centres undefined)	30.5% (active)

Source: PubChem BioAssay AID2129 (The Scripps Research Institute Molecular Screening Center, 2009)
